# Test results from the supplement of paper PMC9262897, “Low-cost anti-mycobacterial drug discovery using engineered E. coli” (Nature Communications, 2022).
# Where a name gives a salt, the structure may show the parent alone. ± gives the standard deviation of the averaged measurements.
# Tested on: E. coli TESEC Mtb Alr
# Assay: growth (OD600 after 10 h); higher = more growth (less inhibition)
# Settings: arabinose 1000000 nM; compound 0.1 mM; raw OD600 reference: median of DMSO wells 0.193, cell-free background 0.041
# Description: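 TESEC Mtb Alr E. coli, or the Alr+ wild-type control, in 384-well plates with Prestwick library compounds at 0.1 mM and 1% DMSO, across arabinose induction levels of 1E3 to 1E7 nM. Growth is read as OD600 after 10 h at 37 °C in triplicate biological replicates.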
row,SMILES,growth
1,O=C1OC(CN2CCOCC2)CN1/N=C/c1ccc([N+](=O)[O-])o1 (centres undefined) [Furaltadone hydrochloride],0.0404 ± 0.00046
2,CN(C)CCCN1c2ccccc2CCc2ccccc21 [Imipramine hydrochloride],0.133 ± 0.0058
3,CCOC(=O)O[C@]1(C(=O)OCCl)CC[C@H]2[C@@H]3CCC4=CC(=O)C=C[C@]4(C)[C@H]3[C@@H](O)C[C@@]21C [Loteprednol etabonate],0.114 ± 0.01
4,CCCNC(C)C(=O)Nc1ccccc1C (centres undefined) [Prilocaine hydrochloride],0.167 ± 0.0054
5,NS(=O)(=O)c1cc2c(cc1Cl)NCNS2(=O)=O [Hydrochlorothiazide],0.166 ± 0.0054
6,Cc1cc2c(s1)Nc1ccccc1N=C2N1CCN(C)CC1 [Olanzapine],0.158 ± 0.006
7,Nc1ccc(C(=O)O)c(O)c1 [4-aminosalicylic acid],0.19 ± 0.004
8,CC(=O)Oc1ccc(C(c2ccc(OC(C)=O)cc2)c2ccccn2)cc1 [Bisacodyl],0.201 ± 0.0038
9,"CN(Cc1cnc2nc(N)nc(N)c2n1)c1ccc(C(=O)N[C@@H](CCC(=O)O)C(=O)O)cc1 (racemic) [Amethopterin (R,S)]",0.14 ± 0.0075
10,CC(C(=O)O)c1ccc(C(=O)c2ccccc2)s1 (centres undefined) [Tiaprofenic acid],0.205 ± 0.0076
11,Nc1c2ccccc2nc2ccccc12 [Aminacrine],0.0398 ± 0.0011
12,CCCC(CCC)C(=O)O [Valproic acid],0.22 ± 0.0036
13,Cc1[nH]cnc1CN1CCc2c(c3ccccc3n2C)C1=O [Alosetron hydrochloride],0.178 ± 0.008
14,CN(C)c1nc(N(C)C)nc(N(C)C)n1 [Altretamine],0.176 ± 0.008
